Screens deposited in PubChem BioAssay by National Center for Advancing Translational Sciences (NCATS).
Sampled rows, rich in hits. Any-hit rate of the full collection: about 6.1%.
S2 tox: viability counter-screen for ATXN expression inhibitors | AID 651635 | actives 0.49% (n = 400,000) | S2 cells (HEK-293 line with an ATXN2-luciferase reporter) viability, CellTiter-Fluor protease fluorescence, 24 h | Potency, µM (highest dose often 56.7 µM), usual class: cytotoxic; further: nearly all actives have a fitted effect of over 40% in size
TGFb inhibitor: TGF-b pathway inhibition. HepG2 CAGA-GFP TGF-b/SMAD3 reporter, GFP fluorescence, 18 h; TGF-beta stimulated, 500 pg/mL final. Potency, µM (doses to about 46.1 µM), usual class: inhibitors. actives 1.2% (n = 410,000); further: nearly all actives have a fitted effect of over 65% in size
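First, reporter cells (HEPG2 CAGA-GFP) rested 2 h at 37 degrees C. Next, compounds were pinned in and TGF-beta added to 500 pg/mL final. After 18 h, GFP was imaged per cell and summed per well.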
HepG2 tox-1: HepG2 cytotoxicity, counter-screen for TGF-b inhibitors. HepG2 CAGA-GFP viability, ATP luminescence, 18 h. Potency, µM (titrated, usually from 46.1 µM), most hits filed as cytotoxic. actives 0.76% (n = 410,000). AID 588856
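HepG2 CAGA-GFP cells (1000/well, DMEM with 1% FBS) received compound, then TGF-beta at 500 pg/mL final, and were incubated 18 hours at 37 degrees C. Viability was read by CellTiter-Glo luminescence. Media-only wells were set as complete cell-killing and DMSO as no toxicity.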
RORg inh: inhibitors of mouse ROR gamma transcriptional activity; P51450; Drosophila S2 Gal4-RORgamma UAS-luciferase reporter, 20 h; Potency, µM (titrated, usually from 53.6 µM), hits mostly inhibitors; actives 5.4% (n = 310,000); further: nearly all actives have a fitted effect of over 60% in size
Target sequence (P51450 whole entry, looked up, the tested form may be a part): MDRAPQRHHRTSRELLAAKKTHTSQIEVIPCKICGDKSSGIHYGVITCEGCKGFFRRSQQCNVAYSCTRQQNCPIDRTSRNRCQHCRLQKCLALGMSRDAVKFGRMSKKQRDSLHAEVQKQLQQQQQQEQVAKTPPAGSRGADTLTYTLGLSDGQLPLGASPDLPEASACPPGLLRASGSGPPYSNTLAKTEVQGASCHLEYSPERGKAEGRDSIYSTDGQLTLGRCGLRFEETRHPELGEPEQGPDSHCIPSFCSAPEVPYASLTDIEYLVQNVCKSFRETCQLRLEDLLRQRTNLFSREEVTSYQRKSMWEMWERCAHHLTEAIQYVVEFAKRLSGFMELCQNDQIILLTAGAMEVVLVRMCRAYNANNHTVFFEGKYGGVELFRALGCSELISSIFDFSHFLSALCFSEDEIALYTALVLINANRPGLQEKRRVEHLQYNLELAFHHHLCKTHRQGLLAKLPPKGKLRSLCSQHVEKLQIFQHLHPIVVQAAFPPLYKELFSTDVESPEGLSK
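Compounds are pin-transferred onto Drosophila Schneider cells expressing a copper-inducible Gal4–ROR gamma transactivation domain fusion. After 1 hr, copper sulfate is added to 700 uM final; luciferase is read 20 hr later.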
VP16 counter: Gal4-VP16 reporter inhibition counter-screen; Potency, µM (top dose mostly 53.6 µM), usual class: inhibitors; actives 3.5% (n = 310,000); Drosophila S2 Gal4-VP16 UAS-luciferase, luminescence, 20 h;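 further: Gal4-VP16 expression switched on by copper sulfate through the metallothionein promoter; nearly all actives have a fitted effect of over 50% in size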
ATXN2 expr inh: reduces ATXN2 reporter expression in HEK-293 cells; actives 0.72% (n = 360,000); Potency, µM (titrated, usually from 57 µM), hits mostly inhibitors; HEK-293 ATXN2-luciferase reporter, luminescence, 24 h; further: nearly all actives have a fitted effect of over 55% in size
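qHTS (up to 57 uM final) was run with 24 h compound exposure of reporter cells at 37 °C. Each well was multiplexed: SteadyGlo luminescence measured ATXN2-luciferase expression after a fluorogenic Gly-Phe-AFC viability readout (25 uM final).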
TGFb confirm: confirmation of TGF-b signaling inhibitors in HepG2 reporter cells; shares compounds with TGFb inhibitor; HepG2 CAGA-GFP TGF-b reporter, GFP fluorescence, 18 h; cells stimulated with TGF-beta, 500 pg/mL; Potency, µM (doses to about 46.1 µM), hits mostly inhibitors; actives 63% (n = 1,600); AID 720534; further: nearly all actives have a fitted effect of over 65% in size
HepG2 tox-2: HepG2 cytotoxicity, TGF-b inhibitor counterscreen | AID 720535 | actives 27% (n = 1,600) | HepG2 CAGA-GFP viability, ATP luminescence, 18 h; cells stimulated with TGF-beta, 500 pg/mL | Potency, µM (top dose mostly 46.1 µM), actives largely listed as inhibitors | shares compounds with TGFb inhibitor; further: nearly all actives have a fitted effect of over 70% in size
TGFb CCL64 inh: orthogonal confirmation of TGF-b inhibitors in CCL64 cells | shares compounds with TGFb inhibitor | CCL64 CAGA-GFP reporter, TGF-b stimulated, GFP fluorescence, 18 h | Potency, µM (top dose mostly 46.1 µM), most hits filed as inhibitors | actives 41% (n = 1,600) | AID 720536; further: nearly all actives have a fitted effect of over 65% in size
TGFb COP inh: validation of TGF-b inhibitors in HepG2 COP promoter reporter. shares compounds with TGFb inhibitor. HepG2 COP-GFP TGF-b reporter, GFP fluorescence, 18 h; cells stimulated by added recombinant TGF-beta. Potency, µM (doses to about 46.1 µM), actives largely listed as inhibitors. actives 3% (n = 1,600). AID 720537; further: nearly all actives have a fitted effect of over 70% in size
Of the large screens only hits and unclear results are named; the others gave an inactive call (follow-up assays come after a bar, where shown). The call rests on the fitted dose curve; in most records, active means well fitted curve in the direction sought with a large enough effect; inconclusive means small, poorly fitted or top-dose-only effect, or another doubt; inactive means no such curve, though single readings can be large; an effect the other way counts as inactive or inconclusive.

CCCCCCCCCCCCCCCCCCN(CCCCCCCCCCCCCCCCCC)c1ccccc1	none (no result: S2 tox, RORg inh, VP16 counter, ATXN2 expr inh)
CCOC(=O)N1CCC(NC(=O)c2ccc3c(c2)N=C(CC)c2cc(C)ccc2S3)CC1	TGFb inhibitor 16µM, RORg inh inconclusive, ATXN2 expr inh inconclusive | TGFb confirm 12µM | HepG2 tox-2 inactive | TGFb CCL64 inh inconclusive | TGFb COP inh inactive
COc1cc(C2C3=C(COC3=O)Oc3cc4c(cc32)OCO4)ccc1O (stereo not given)	S2 tox inconclusive, TGFb inhibitor 13µM (no result: RORg inh, VP16 counter) | TGFb confirm inactive | HepG2 tox-2 inactive | TGFb CCL64 inh inconclusive | TGFb COP inh inactive
O=C(Nc1ccccc1C(=O)Nc1nnc(C(F)(F)F)s1)c1ccccc1Cl	S2 tox inconclusive, TGFb inhibitor 3.5µM, RORg inh inconclusive, VP16 counter 16µM, ATXN2 expr inh 13µM | TGFb confirm 5.8µM | HepG2 tox-2 4.1µM | TGFb CCL64 inh 6.5µM | TGFb COP inh inactive
CCc1ccccc1NC(=O)Nc1cc(C(=O)NCc2ccc(C)cc2)ccc1N1CCCC1	none (no result: RORg inh, VP16 counter)
COc1ccc([C@H]2CC(=O)C=C(c3cccc(Br)c3)C2)cc1OC	S2 tox inconclusive, TGFb inhibitor 4.5µM (no result: RORg inh, VP16 counter) | TGFb confirm inconclusive | HepG2 tox-2 inactive | TGFb CCL64 inh inconclusive | TGFb COP inh inactive
CCOC(=O)Cn1c(=O)n(CC2CCCO2)c2nc(-c3ccc(OCC)cc3)nc(C(N)=O)c21 (stereo not given)	none (no result: RORg inh, VP16 counter)
COc1ccccc1-c1cc(NC=O)c2ncc(-c3cccc(C(=O)N(C)C)c3)n2c1	S2 tox inconclusive, TGFb inhibitor 7.9µM (no result: RORg inh, VP16 counter) | TGFb confirm 5.2µM | HepG2 tox-2 inactive | TGFb CCL64 inh inconclusive | TGFb COP inh inactive
O=C(CSc1cn(CCNC(=O)c2cccc(C(F)(F)F)c2)c2ccccc12)Nc1ccc2c(c1)OCCO2	TGFb inhibitor inconclusive (no result: S2 tox, RORg inh, VP16 counter)
CC(=O)N1CCN(C(=O)c2[nH]c(C(F)(F)F)nc2-c2ccccc2)CC1	TGFb inhibitor inconclusive (no result: RORg inh, VP16 counter)
CCc1cccc2sc(N3CCN(C(=O)C4CC4)CC3)nc12	none (no result: S2 tox, RORg inh, VP16 counter, ATXN2 expr inh)
COc1ccc(CNC(=O)C[C@H]2C[C@H](C(=O)N(C(C)C)C(C)C)[C@@]3(C)c4[nH]c5ccc(Cl)cc5c4CCN3C2=O)cc1OC	S2 tox inconclusive, TGFb inhibitor 14µM, ATXN2 expr inh inconclusive (no result: RORg inh, VP16 counter) | TGFb confirm 8.2µM | HepG2 tox-2 inconclusive | TGFb CCL64 inh inconclusive | TGFb COP inh inactive
COc1cc(C2C3=C(COC3=O)OC(C)(C)Oc3cc4c(cc32)OCO4)cc(OC)c1OC (stereo not given)	S2 tox inconclusive, TGFb inhibitor 2.8µM (no result: RORg inh, VP16 counter) | TGFb confirm inconclusive | HepG2 tox-2 inactive | TGFb CCL64 inh inconclusive | TGFb COP inh inactive
O=C(Nc1cccc(Cl)c1)c1cc(N=Nc2ccc([N+](=O)[O-])cc2Cl)ccc1O	S2 tox inconclusive, TGFb inhibitor inconclusive, RORg inh inconclusive, VP16 counter inconclusive (no result: ATXN2 expr inh) | TGFb confirm 4.6µM | HepG2 tox-2 5.2µM | TGFb CCL64 inh 2.3µM | TGFb COP inh inactive
COC(=O)c1[nH]c2c(c1C)C(=O)CC(c1ccccc1)C2 (stereo not given)	S2 tox inconclusive, TGFb inhibitor inconclusive | TGFb confirm inconclusive | HepG2 tox-2 inactive | TGFb CCL64 inh inconclusive | TGFb COP inh inactive
Cc1ccccc1Cn1ccc(NC(=O)c2cnn3c2NC(c2ccccc2)CC3C(F)(F)F)n1 (stereo not given)	TGFb inhibitor 7.9µM | TGFb confirm inconclusive | HepG2 tox-2 inconclusive | TGFb CCL64 inh 23µM | TGFb COP inh inactive
Cc1onc(-c2c(F)cccc2Cl)c1C(=O)Nc1nnc(C(F)(F)F)s1	S2 tox inconclusive, TGFb inhibitor 18µM, RORg inh inconclusive, VP16 counter inconclusive, ATXN2 expr inh inconclusive | TGFb confirm 21µM | HepG2 tox-2 inconclusive | TGFb CCL64 inh inconclusive | TGFb COP inh inactive
CCCN(CCc1cccs1)[C@H]1CCc2c(O)cccc2C1	none (no result: TGFb inhibitor, HepG2 tox-1)
COc1ccc(N2CCc3c(C)nc4c(OC)cccc4c32)cc1	S2 tox inconclusive, TGFb inhibitor 11µM, RORg inh 20µM | TGFb confirm 15µM | HepG2 tox-2 inconclusive | TGFb CCL64 inh 26µM | TGFb COP inh inactive
CCOc1ccc(CNS(=O)(=O)c2ccc(-c3cc(C(F)(F)F)on3)s2)cc1	none (no result: S2 tox, RORg inh, VP16 counter, ATXN2 expr inh)
COc1ccccc1N=c1oc2cc(O)ccc2cc1C(=O)NCC1CCCO1 (stereo not given)	none
O=C(NC(=S)NCCCN1CCOCC1)c1ccc(Br)cc1	RORg inh inconclusive
O=C(C[n+]1c(Cl)cc(Cl)c2ccccc21)c1ccccc1	none (no result: S2 tox, RORg inh, VP16 counter, ATXN2 expr inh)
COc1ccc(/C=N\NC(=O)c2ccccc2[N+](=O)[O-])cc1COc1c(F)c(F)c(F)c(F)c1F	TGFb inhibitor 8.9µM | TGFb confirm 2.6µM | HepG2 tox-2 inconclusive | TGFb CCL64 inh inconclusive | TGFb COP inh inactive
CCO[C@@H]1OC(C(=O)NCc2ccccc2)=C[C@H](c2ccc(C(F)(F)F)cc2)[C@H]1CCCO	S2 tox inconclusive, TGFb inhibitor 18µM, ATXN2 expr inh inconclusive | TGFb confirm inconclusive | HepG2 tox-2 inactive | TGFb CCL64 inh 21µM | TGFb COP inh inactive
Cc1nnc(N2CCOCC2)c2nn(-c3ccccc3)c(C)c12	none
O=C(CN1C=NS(=O)(=O)c2ccccc21)Nc1ccccc1F	none (no result: RORg inh, VP16 counter)
CN(C)CCOC(=O)C1(c2ccccc2)CCCC1	none
